Results filed as inconclusive are left out. A number with no mark means an inactive call. Active and inactive are the calls of the source. Calls follow the shape of the dose curve; as a rule, active = well fitted activation curve with a large enough effect in the repeat runs; inconclusive = weak or mixed curves; inactive = no such curve, though single readings can be large or run the other way.
biological target: Aryl hydrocarbon receptor (Homo sapiens) (UniProt P35869); experiment: qHTS assay to identify small molecule that activate the aryl hydrocarbon receptor (AhR) signaling pathway (AID 743085); details: HepG2 AhR-luc (HG2L7.5c1), luciferase, 24 h; series mostly up to 70.3 µM; activation: at the top concentration; also: nearly all actives have a fitted effect of over 15% in size;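 as to activation: HG2L7.5c1 human HepG2 liver cells with stably integrated DRE-driven firefly reporter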
Sequence (P35869 whole entry, looked up): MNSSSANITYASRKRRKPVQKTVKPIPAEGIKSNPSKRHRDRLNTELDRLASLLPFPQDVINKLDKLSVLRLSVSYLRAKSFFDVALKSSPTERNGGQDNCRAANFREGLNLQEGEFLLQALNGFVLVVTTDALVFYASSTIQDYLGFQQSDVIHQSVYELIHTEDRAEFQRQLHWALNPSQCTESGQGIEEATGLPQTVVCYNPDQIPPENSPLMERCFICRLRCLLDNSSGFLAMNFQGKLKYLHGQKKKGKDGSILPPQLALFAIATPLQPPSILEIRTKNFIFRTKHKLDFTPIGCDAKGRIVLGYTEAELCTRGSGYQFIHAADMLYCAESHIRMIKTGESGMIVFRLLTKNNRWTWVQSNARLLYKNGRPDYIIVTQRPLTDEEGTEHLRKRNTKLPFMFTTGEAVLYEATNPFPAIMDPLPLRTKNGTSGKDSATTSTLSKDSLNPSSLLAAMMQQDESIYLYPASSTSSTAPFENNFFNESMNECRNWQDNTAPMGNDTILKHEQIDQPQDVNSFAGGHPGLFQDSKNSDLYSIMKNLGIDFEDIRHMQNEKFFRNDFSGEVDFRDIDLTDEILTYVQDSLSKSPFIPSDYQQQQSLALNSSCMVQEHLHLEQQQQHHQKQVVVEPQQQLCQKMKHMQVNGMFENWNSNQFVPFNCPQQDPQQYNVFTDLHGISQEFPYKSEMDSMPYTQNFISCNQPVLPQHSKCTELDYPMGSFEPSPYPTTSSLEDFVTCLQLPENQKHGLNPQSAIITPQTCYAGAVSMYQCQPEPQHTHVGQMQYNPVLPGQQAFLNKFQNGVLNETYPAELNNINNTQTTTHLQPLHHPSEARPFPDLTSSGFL
Source text: U.S. Tox21 Program National Center for Advancing Translational Sciences [NCATS] NIH Chemical Genomics Center [NCGC] U.S. Environmental Protection Agency [EPA] National Institutes of Environmental Health Sciences [NIEHS] National Toxicology Program [NTP] U.S. Food and Drug Administration [FDA] Tox21 Assay overview: The Aryl hydrocarbon Receptor (AhR), a member of the family of basic helix-loop-helix transcription factors, is crucial to adaptive responses to environmental changes. AhR mediates cellular responses to environmental pollutants such as aromatic hydrocarbons through induction of phase I and II enzymes but also interacts with other nuclear receptor signaling pathways. A cell based HepG2-AhR-luc assay (HG2L7.5c1 cell line, developed by Dr. Michael S. Denison, University of California at Davis, was used to assess the activation of AhR. HepG2 (human hepatocellular carcinoma) cells were stably transfected with an Ah receptor-responsive firefly luciferase reporter gene plasmid containing 20 dioxin responsive elements and luciferase reporter gene. Increased luciferase activity can be used to identify the compounds that induce AhR activation.
Tox21 Assay Protocol Summary: 4000 cells in 5 uL/well were dispensed into white wall/solid bottom 1536-well plates using a Multidrop Combi (Thermo Fisher Scientific Inc., Waltham, MA) dispenser. After the assay plates were incubated at 37C for 5 h, 23 nL of compound or DMSO vehicle was transferred to the assay plates by a pintool station (Kalypsys, San Diego, CA). The plates were incubated at 37C for 24 hr. After 1 ul/well of CellTiter-Fluor reagent (Promega, Madison, WI) was added into the assay plates using a Flying Reagent Dispenser (FRD) (Aurora Discovery, CA), the assay plates were incubated at 37C for 30 min. The fluorescence intensity in the plates was measured using a ViewLux plate reader (PerkinElmer, Shelton, CT), followed by the addition of 4 uL of ONE-Glo Luciferase Assay reagent (Promega) using an FRD (Aurora Discovery). After the assay plates were incubated at room temperature for 30 min, luminescence intensity was measured using a ViewLux plate reader (Perkin Elmer).
% is scaled to controls: 0 for no effect and ±100 for the full control effect; potency is read from the fitted curve at half-maximal effect.

Compound	activation	Potency
COC(=O)[C@@H](N)CCCN/C(N)=N/[N+](=O)[O-]	-4.15%	–
CCN(CC)C1CCCCC1	-1.2%	–
CCOC(=O)N(C)N=O	-0.994%	–
CCC(C)(C#N)N=NC(C)(C#N)CC (stereo not given)	-0.728%	–
CN(C)CCN(C)C	-2.39%	–
CCCN1CCC[C@@H]2Cc3nc(N)ncc3C[C@H]21	–	21.1 µM (active)
NCCOS(=O)(=O)O	2.41%	–
O=C(Cl)c1ccccc1	-1.55% [at 95 µM]	–
BrCC1CO1 (stereo not given)	-2.44% [at 95 µM]	–
C#CCOC(=O)/C=C(C)/C=C/CC(C)CCCC(C)C (stereo not given)	0.948%	–
COc1cccc(C=O)c1	-0.0612%	–
CCN(CCO)CCO	2.15%	–
CCNc1nc(Cl)nc(NC(C)(C)C)n1	5.54%	–
O=C1CCCCC1Cl (stereo not given)	-2.42% [at 95 µM]	–
CN1C(=O)COc2c(C(=O)NC3CN4CCC3CC4)cc(Cl)cc21 (stereo not given)	-1.1%	–
CCOC1Oc2ccc(OS(C)(=O)=O)cc2C1(C)C (stereo not given)	4.58%	–
NNCc1ccccc1	–	55.5 µM (active)
CNC(=O)NC(O)C(Cl)(Cl)Cl (stereo not given)	-0.637%	–
CN(C)C1CCCCC1	0.123%	–
N#CN=C1SCCN1Cc1ccc(Cl)nc1	-0.158%	–

Compound	activation	Potency
S=C=S	–	inactive
C=CC(=O)OCCN(C)C	3.91%	–
C=CC=O	-0.0207% [at 95 µM]	–
C(COCC1CO1)OCC1CO1 (stereo not given)	4.06%	–
CCOC(=O)Nc1cccc(OC(=O)Nc2ccccc2)c1	–	54.5 µM (active)
NC1(c2ccccc2)CCCCC1	0.0845%	–
COc1ccc(CN2CCNCC2)c(OC)c1OC	-0.538% [at 32.5 µM]	–
CCOP(=S)(OCC)Oc1ccc(Cl)cc1Cl	–	19.3 µM (active)
CC(C)(C)C(=O)Cl	1.67% [at 95 µM]	–
CN=CNc1ccc(C)cc1C	-0.462%	–
C=CCN1CC[C@]23CCCC[C@H]2[C@H]1Cc1ccc(O)cc13	3.25%	–
O=C1CC(=O)NC(=O)N1	-3.96%	–
ClCOCCl	-0.894% [at 95 µM]	–
CCOP(=S)(OCC)SCCl	3.73%	–
O=c1[nH]oc2c1CCNC2	4.92%	–
COc1ccc(C=O)cc1O	0.132% [at 95 µM]	–
C[C@H](N)C(=O)c1ccccc1	4.12%	–
C=CCc1cc(OC)c2c(c1)OCO2	3.27% [at 95 µM]	–
C=C(Cl)CSC(=S)N(CC)CC	-2.34% [at 95 µM]	–
O=C1C2CC=CCC2C(=O)N1SC(Cl)(Cl)Cl (stereo not given)	–	inactive

Source: PubChem BioAssay (Tox21)
